Counter-ions that a name gives are not always drawn. Whole data set: some 2,000 compounds, median “fractional viability relative to vehicle” near 0.92, cut for the lowest 2% near 0.11. Shown is part of a subset that was picked to be rich in the lowest values.

For the experiment, the system named is TYKNU. Kind of experiment: fractional viability relative to vehicle; TYKNU is a high-grade serous ovarian cancer line; higher = less growth inhibition. The note with it: 72 h, genotype: OPA1 knockout (sgOPA1 #2). A digest of the protocol:
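TYKNU control cells or lentiCRISPRv2 knockout derivatives were plated at 500 cells per well in duplicate into drug-stamped 384-well plates holding a ~2100-compound library at 2 or 10 μM. Culture was in RPMI 1640 with 10% FBS at 37 °C in 5% CO2, with 72 h of drug treatment. Viability was measured by Cell Titer Glo luminescence, and the averaged duplicate treatment wells were normalised to duplicate control wells at the same plate position.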

As to `CCN1CCN(C(=O)Cc2ccc(Nc3ncc(F)c(Nc4ccc(C(=O)Nc5ccccc5Cl)cc4)n3)cc2)CC1` [Aurora A Inhibitor I], the fractional viability is, setting by setting: (2uM) 1.03; (10uM) 0.0801.

In the case of `Cc1sc2c(c1C)C(c1ccc(Cl)cc1)=N[C@@H](CC(=O)Nc1ccc(O)cc1)c1nnc(C)n1-2`, the fractional viability is 0.634 (2uM) and 0.619 (10uM).

`CC(C)=CCC[C@]1(C)C=Cc2c(O)c3c(c(CC=C(C)C)c2O1)O[C@]12C(=C[C@@H]4C[C@H]1C(C)(C)O[C@@]2(C/C=C(/C)C(=O)O)C4=O)C3=O` [Gambogic Acid]: the fractional viability runs as follows: (2uM) 0.0971; (10uM) 0.0282.

`CC1=C(O)C(=O)C=C2C1=CC=C1[C@@]2(C)CC[C@@]2(C)[C@@H]3C[C@](C)(C(=O)O)CC[C@]3(C)CC[C@]12C` [Celastrol]: the fractional viability was determined as 0.123 (2uM) and 0.0841 (10uM).

In the case of `COc1ccc(C(CN(C)C)C2(O)CCCCC2)cc1` (centres undefined) [Venlafaxine], the fractional viability was 1.21 (2uM) and 1 (10uM).

`C[C@H]1CCC/C=C/[C@@H]2C[C@H](O)C[C@H]2[C@H](O)/C=C/C(=O)O1` [Brefeldin A]: the fractional viability (2uM) is 0.269 and the fractional viability (10uM) stood at 0.277.

Consider `[O-][n+]1ccccc1[S-].[O-][n+]1ccccc1[S-].[Zn+2]` [Zinc Pyrithione], for which the fractional viability stood at 0.0671 (2uM) and 0.0336 (10uM).

Regarding `C=CCN1CC[C@]23c4c5ccc(O)c4O[C@H]2C(=O)CC[C@@]3(O)[C@H]1C5` [Naloxone HCl], the fractional viability reads like this: (2uM) 0.816; (10uM) 0.957.

For the molecule `C[C@]12N[C@H](Cc3ccccc31)c1ccccc12` [MK-801 (Dizocilpine)], the fractional viability is, setting by setting: (2uM) 1.04; (10uM) 0.956.

`CCCN1C[C@H](CSC)C[C@@H]2c3cccc4[nH]cc(c34)C[C@H]21` [Pergolide mesylate]: the fractional viability (2uM) came out at 0.978 and the fractional viability (10uM) was found to be 0.96.

`CC(=O)Nc1ccc(OC[C@](C)(O)C(=O)Nc2ccc([N+](=O)[O-])c(C(F)(F)F)c2)cc1` [Andarine]: the fractional viability reads like this: (2uM) 1.18; (10uM) 1.18.

In the case of `Cn1c(CCCC(=O)O)nc2cc(N(CCCl)CCCl)ccc21` [Bendamustine HCl], the fractional viability (2uM) is 1.1 and the fractional viability (10uM) amounted to 1.11.

Regarding `Cc1cccc(C)c1NC1=NCCCS1` [Xylazine HCl], the fractional viability was 0.823 (2uM) and 0.79 (10uM).

For the molecule `CN1c2ccccc2C(NCCCCCCC(=O)O)c2ccc(Cl)cc2S1(=O)=O` (centres undefined) [Tianeptine sodium], the fractional viability amounted to 1.15 (2uM) and 1.02 (10uM).

On to `O=C(O[C@H]1C[N+]2(CCCOc3ccccc3)CCC1CC2)C(O)(c1cccs1)c1cccs1` [Aclidinium Bromide], for which the fractional viability (2uM) worked out at 0.952 and the fractional viability (10uM) came to 0.927.

For `O=[N+]([O-])/C=C/c1ccc2c(c1)OCO2`, the fractional viability reads like this: (2uM) 0.477; (10uM) 0.113.

`CC(C)NCC(O)c1ccccc1Cl` (centres undefined) [Clorprenaline HCl]: the fractional viability was 0.911 (2uM) and 0.968 (10uM).

Values taken from the supplement of paper PMC5919970.
